# According to PMC4336329 (PLoS ONE, 2015):
# Among all 310,000 compounds or so, about 14,000 (4.5%) showed an effect of 50% or more. Effects have a minus sign here. Many of the other results were omitted from the sample, so strong results are more common in it than they were.
# Target: human ether-à-go-go-related gene (hERG) potassium channel (human, UniProt Q12809)
# Experiment: primary screen, population patch clamp on CHO cells stably expressing hERG; higher = less effect of the substance
# 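Note: peak tail current of the secondary pulse compared with the same well before compound.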
# Sequence of human ether-à-go-go-related gene (hERG) potassium channel (Q12809 whole entry, looked up): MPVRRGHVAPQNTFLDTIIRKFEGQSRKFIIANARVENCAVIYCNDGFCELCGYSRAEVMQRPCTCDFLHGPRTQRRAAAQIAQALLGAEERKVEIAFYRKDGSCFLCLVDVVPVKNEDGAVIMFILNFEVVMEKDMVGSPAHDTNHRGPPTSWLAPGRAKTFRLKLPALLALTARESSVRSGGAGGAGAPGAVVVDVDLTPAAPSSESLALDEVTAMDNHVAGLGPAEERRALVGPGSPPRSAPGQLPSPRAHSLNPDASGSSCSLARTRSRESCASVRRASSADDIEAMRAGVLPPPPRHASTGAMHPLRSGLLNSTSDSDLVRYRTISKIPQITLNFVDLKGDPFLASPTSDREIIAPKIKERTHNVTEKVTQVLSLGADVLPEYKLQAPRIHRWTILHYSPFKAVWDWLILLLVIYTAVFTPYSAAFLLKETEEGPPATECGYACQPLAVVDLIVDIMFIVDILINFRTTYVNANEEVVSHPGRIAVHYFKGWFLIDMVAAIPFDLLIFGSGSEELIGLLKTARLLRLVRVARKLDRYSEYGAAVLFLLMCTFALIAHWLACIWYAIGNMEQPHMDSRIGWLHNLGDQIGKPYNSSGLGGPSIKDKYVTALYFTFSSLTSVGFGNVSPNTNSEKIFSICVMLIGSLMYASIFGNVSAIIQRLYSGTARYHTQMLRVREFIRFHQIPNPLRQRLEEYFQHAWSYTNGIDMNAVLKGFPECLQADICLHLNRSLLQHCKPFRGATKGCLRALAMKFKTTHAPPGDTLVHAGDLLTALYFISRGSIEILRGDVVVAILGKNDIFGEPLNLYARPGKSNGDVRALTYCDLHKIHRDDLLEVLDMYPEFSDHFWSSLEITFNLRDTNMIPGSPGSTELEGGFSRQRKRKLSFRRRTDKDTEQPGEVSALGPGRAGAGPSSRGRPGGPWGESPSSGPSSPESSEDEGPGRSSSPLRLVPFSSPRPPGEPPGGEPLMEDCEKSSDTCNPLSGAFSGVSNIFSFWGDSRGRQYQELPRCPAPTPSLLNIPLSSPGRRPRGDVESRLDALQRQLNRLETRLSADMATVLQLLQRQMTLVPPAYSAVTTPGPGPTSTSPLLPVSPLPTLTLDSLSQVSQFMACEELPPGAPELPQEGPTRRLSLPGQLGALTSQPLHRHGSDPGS
row,SMILES,"hERG current change (%, negative = inhibition) at 10uM [%]"
1,c1ccc(SCCOCCN2CCc3ccccc3C2)cc1,-75.3
2,O=C(c1ccc(Cl)cc1)c1ccc(OCC(O)CN2CCOCC2)cc1 (stereo not shown),-19.7
3,Cc1ccc(C)c(NC(=O)CSc2nnc3n2CCCCC3)c1,11
4,CNC.Cc1cccn2c(NCC3CCCO3)c(C(C)C)nc12.Cl (stereo not shown),-12.7
5,COCCN(C(=O)c1ccco1)c1nc(-c2ccccc2)cs1,4.36
6,CCOC(=O)c1c(C)[nH]c(C)c1S(=O)(=O)N1CCOCC1,13.8
7,C=CCn1c(=N)c(S(=O)(=O)c2ccc(C)c(C)c2)cc2c(=O)n3ccccc3nc21,14.3
8,COc1ccc2nc(C)cc(Nc3ccc(C(=O)O)cc3)c2c1,39.5
9,Cl.NC(N)=Nc1nc(-c2ccccc2)c2cc(Cl)ccc2n1,-67.9
10,Cc1sc2ncnc(NCC3(N4CCOCC4)CCCCC3)c2c1C,-71.1
11,O=S(=O)(NCCc1ccc(F)cc1)c1cccc2cccnc12,-0.538
12,Cc1oc(-c2cc(F)ccc2F)nc1CN1CCC(C(=O)N2CCOCC2)CC1,-42.8
13,CCOc1ccc(N2C(=O)CC(NCCNc3ccc([N+](=O)[O-])cn3)C2=O)cc1 (stereo not shown),-77.5
14,Cc1c(NC(=O)CSCc2ccccc2)cccc1C(=O)O,18
15,O=C(NC(Nc1nc2ccc([N+](=O)[O-])cc2s1)(C(F)(F)F)C(F)(F)F)c1ccccc1,-6.48
16,COCCNc1nc(SCC(=O)N2CCN(c3ccccc3OC)CC2)nc2ccccc12,-88.6
17,COCCNc1c2c(nc3c(-c4ccccc4)c(C)nn13)CCCC2,-1.34
18,COc1ccc(O)c(CN2CCCC(N3CCN(c4ccc(F)cc4)CC3)C2)c1 (stereo not shown),-59.7
19,CCOc1ccccc1NC(=S)N1CCC(NC(=O)NC23CC4CC(CC(C4)C2)C3)CC1,-13.7
20,CC12CCC(C(=O)Nc3ccccc3)(C/C1=N\O)C2(C)C (stereo not shown),10.9
21,CC(C)(C)C(=O)Nc1ccc(F)cc1[N+](=O)[O-],5.56
22,CC(C)n1c(N2CCN(C(=O)Nc3ccc(Cl)cc3)CC2)nc2ccccc21,-36.3

row,SMILES,"hERG current change (%, negative = inhibition) at 10uM [%]"
1,Cc1ccc(C(=O)OCCOc2cccc(Cl)c2)cc1S(=O)(=O)N1CCOCC1,-12.2
2,CCOc1ccc(Nc2oc(-c3ccco3)nc2C#N)cc1,-1.69
3,CCC(CC)C(=O)N1CC(=O)Nc2ccc(C)cc2C1c1ccccc1 (stereo not shown),-38.1
4,O=C(Nc1ccc(Cl)cn1)c1cccc(S(=O)(=O)N2CCCC2)c1,-50.9
5,O=S(=O)(c1cccc(-c2nnc(-c3cccnc3)o2)c1)N1CCCCC1,-25
6,CN1N=C(C(=O)N2CCCC(N3CCN(c4ccc(F)cc4)CC3)C2)CCC1=O (stereo not shown),2.78
7,CC(C)Oc1ccc(S(=O)(=O)N2CCCCC2)cc1NC(=O)C1CSC2(C)CCC(=O)N12 (stereo not shown),-20.9
8,COCCNC(=O)C1CC(c2ccc([N+](=O)[O-])cc2)=NO1 (stereo not shown),-0.798
9,COc1ccc(S(=O)(=O)N2CCCC(C(=O)NCC3CCCO3)C2)cc1OC (stereo not shown),11
10,COc1ccc(-n2c(SCC(=O)NNC(=O)c3ccc(C)cc3)nnc2-c2ccncc2)cc1,-58.6
11,CCOC(=O)c1c(NC(=O)C(NCCN(C)C)c2ccccc2)sc2c1CCCC2 (stereo not shown),-73.2
12,O=Cc1c[nH]c2ccc(C(=O)c3ccccc3)cc12,3.97
13,CCN1CCN(CCCN(Cc2ccco2)C(=S)Nc2ccc(C)c(Cl)c2)CC1,-64.8
14,CCOc1ccc(S(=O)(=O)n2nnc3ccccc32)cc1C,14.6
15,N#CC1(c2nc3ccccc3[nH]2)CC1c1ccc2c(c1)OCO2 (stereo not shown),0.101
16,O=C(N/N=C/c1cc([N+](=O)[O-])ccc1O)C12CC3CC(CC(C3)C1)C2,8.39
17,Cc1ccc(S(=O)(=O)N2CCC(C(=O)OC(C)C(=O)NC3CCCCC3C)CC2)cc1C (stereo not shown),-25.4
18,O=C(NCCCN1CCOCC1)C(=O)NCc1ccco1,-1.68
19,C/C(=C\C(=O)OCC(=O)NCc1ccccc1)C(=O)OCC(=O)NCc1ccccc1,18.8
20,C=CCN1C(=O)/C(=C/c2ccc(Br)s2)C(=O)NC1=S,6.73
21,COc1ccc(C(=O)Nc2c3c(nn2C(C)(C)C)CS(=O)(=O)C3)cc1OC,13.1
22,COc1cc2nc(SCc3ccc(F)cc3)n(Cc3cccs3)c(=N)c2cc1OC,0.564

row,SMILES,"hERG current change (%, negative = inhibition) at 10uM [%]"
1,CCn1c(SCC(=O)NCc2ccccc2)nc2ccccc2c1=O,-11.6
2,COc1cccc(-c2ccc3ncnc(NCc4cccc(C)c4)c3c2)c1,-0.57
3,CCOc1ccc(CNCc2ccccc2Cl)cc1.Cl,-55.3
4,CCc1ccc2ncc(C(=O)c3ccccc3)c(N3CCOCC3)c2c1,-45.7
5,O=C(Nc1nnc(-c2ccco2)s1)C1CC1,-10.2
6,CCN(CC)S(=O)(=O)c1ccc(N2CCOCC2)c(NC(=O)c2ccccc2F)c1,-15.8
7,Cc1[nH]nc(Nc2ccc(O)cc2)c1[N+](=O)[O-],23.6
8,COc1cc(NC(=O)c2cccc(C)c2)c(OC)cc1NC(=O)CN1CCOCC1,-3.88
9,CCn1c(SCc2cccc(C)c2)nnc1-c1ccc(C)cc1,-63.7
10,O=C(CSc1nc(=O)n(CCCN2CCOCC2)c2c1CCCC2)Nc1ccccc1Cl,-42.9
11,Cc1ccc2c(c1)C1CN(C)CCC1N2S(=O)(=O)c1cc(C(F)(F)F)ccc1Cl (stereo not shown),-27.6
12,CCOc1ccccc1N1CC(C(=O)N(Cc2nnc(-c3ccccc3Cl)o2)C2CC2)CC1=O (stereo not shown),-16.8
13,Cc1cc(C)c2c(CN3CCCCC3)cc(=O)oc2c1,10.7
14,Nc1[nH]nc2c1NN(c1ccc(Cl)cc1Cl)N2,12.4
15,O=C(CSc1nnc(-c2ccccc2F)o1)N1CCNC1=O,-32.1
16,CCOc1ccc(NC(=O)COC(=O)CC2CCCCC2)cc1,-6.75
17,CCOCCCNC(=O)Cc1ccc(-n2c(CC)nc3cccnc32)cc1,-8.18
18,COc1ccc(NC(=O)CCN2CCN(S(=O)(=O)c3ccc(OC)cc3)CC2)cc1,-25
19,Cc1c(Cl)cccc1NC(=O)c1cc(-c2ccco2)on1,-0.802
20,Cc1c(C(=O)OCC(=O)c2ccc3c(c2)OCCO3)oc2ccccc12,4.75
21,COc1nnc(-c2ccc(N3CCOCC3)c(NC(=O)c3ccc(C)cc3)c2)c2ccccc12,-68.9
22,O=C(NCCCc1ccncc1)C1CCC(=O)N(CCc2cccc(F)c2)C1 (stereo not shown),-51.8

row,SMILES,"hERG current change (%, negative = inhibition) at 10uM [%]"
1,CCN(CC)CCn1c(NC(=O)c2ccccc2O)nc2ccccc21,-68
2,CC(=O)C(Sc1nn(C)c(=S)s1)C(=O)Nc1ccccc1 (stereo not shown),3.73
3,CCn1c(=O)c(C(=O)NCCNCCO)c(O)c2ccccc21.Cl,5.89
4,O.O=C([O-])c1ccn2c(C(=O)c3ccccc3)c(-c3ccccc3)cc2c1,12.8
5,CCSC1=N/C(=C\C=C2/Oc3ccccc3N2CC)C(=O)S1,-3.2
6,COC(=O)c1ccc2c(=O)[nH]c(CCl)nc2c1,10.7
7,OCCCNc1ncnc2sc(-c3ccccc3)cc12,3.23
8,O=C(O)CC1(CC(=O)Nc2cc(C(F)(F)F)cc(C(F)(F)F)c2)CCCCC1,18.6
9,Cc1cc(F)ccc1N1CCC(N2CCN(C(C)C)C(CCO)C2)CC1 (stereo not shown),-24.7
10,Cc1ccc(S(=O)(=O)Nc2cc(-c3nn(C)c(=O)c4ccccc34)ccc2N2CCOCC2)cc1,-57
11,NC(=O)c1ccccc1NC(=O)CSc1cn[nH]n1,13.2
12,Cc1c(Br)c([N+](=O)[O-])nn1C(C)C(=O)N1CCc2ccccc2C1 (stereo not shown),-13.4
13,Cc1cc(S(=O)(=O)N2CCOCC2)ccc1OCC(=O)NCC1CCCO1 (stereo not shown),-0.633
14,CCCCNC(=O)CCC(=O)N1CCN(C(c2ccccc2)c2ccccc2)CC1.Cl,-7.34
15,Cc1cc(C)c2c(N)c3ccccc3nc2n1,-53.9
16,C=CCn1c(SCC(=O)N2CCc3ccccc3C2)nc2sc(C)cc2c1=O,-7.46
17,CCCN(Cc1ccccc1)C(=S)Nc1ccc(OCC)cc1,-35.8
18,Nc1nc(CCl)nc(Nc2ccccc2)n1,20.7
19,Cc1ccc(NC(=O)N2CCN(Cc3ccc4c(c3)OCO4)CC2)cc1,-33.8
20,CC(=O)OCC(OC(C)=O)C(OC(C)=O)C(OC(C)=O)C(=O)Nc1ccccc1 (stereo not shown),16.6
21,COc1ccc(CNC(=O)CN(Cc2cccs2)C(=O)CCC(=O)Nc2ccccn2)cc1,-41.1
22,CCN(c1ccccc1)S(=O)(=O)c1cc(C(=O)OC(C)C(=O)Nc2ccc3c(c2)OCCO3)ccc1C (stereo not shown),14.1
